According to PubChem BioAssay (NCI):
About 83,000 compounds went through this panel and 20% of them were active in at least one assay; those are over-represented in the sample as a whole.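 Treatment: one concentration, 48 hours, 96-well format. Scoring: percent growth, with anything below 10 considered active.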 The source made the active and inactive calls.

What was measured:
Assay in all cases: NCI-60 one-dose screen, 48 h (100 = growth as untreated, 0 = no growth, -100 = all killed)
Details in all cases: 10 µM unless noted
[1] = system: HCT-15 colon
[2] = system: HT29 colon
[3] = system: SNB-75 CNS
[4] = system: SNB-19 CNS
[5] = system: U251 CNS
[6] = system: PC-3 prostate
[7] = system: SK-MEL-5 melanoma
[8] = system: UACC-62 melanoma
[9] = system: LOX IMVI melanoma
[10] = system: SK-MEL-28 melanoma

Measured: growth

COC(=O)C1Cc2ccccc2CN1C(=O)c1ccc2c(c1)Cc1ccccc1-2 (stereo not given)
active: [7] -39.9% [50 µM]
inactive: [1] 22.4% [50 µM] | [2] 23.1% [50 µM] | [3] 60.8% [50 µM] | [4] 43.7% [50 µM] | [5] 32.3% [50 µM] | [6] 21.2% [50 µM] | [8] 33.3% [50 µM] | [9] 35.8% [50 µM] | [10] 47.8% [50 µM]

O=C(CSc1nnc(-c2cnccn2)n1-c1ccccc1)c1ccc(Cl)cc1
inactive: [1] 97.5% | [2] 94.7% | [3] 110% | [4] 101% | [5] 93.7% | [6] 87.8% | [7] 99.7% | [8] 84.9% | [9] 108% | [10] 103%

NC(Cc1ccc(O)c([N+](=O)[O-])c1)C(=O)O (stereo not given)
inactive: [1] 98.5% | [2] 99.1% | [3] 97.2% | [4] 105% | [5] 97.2% | [6] 90.5% | [7] 105% | [8] 103% | [9] 94.3% | [10] 99.9%

OCCn1cc(-c2nc(-c3c[nH]c4ncccc34)cs2)c2cc(F)ccc21
inactive: [1] 41.6% | [2] 46.8% | [3] 72.5% | [4] 79.5% | [5] 62.9% | [6] 48.7% | [7] 63% | [8] 63.3% | [9] 65.5% | [10] 89.8%

CC1OC(n2c3ccccc3c3c4c(c5c6ccccc6[nH]c5c32)C(=O)N(CCN2CCCC2)C4=O)CC(O)C1O (stereo not given)
inactive: [1] 10.7% | [3] 12.1% | [4] 35.1% | [5] 37.9% | [6] 33.2% | [7] 61.3% | [8] 67.7% | [9] 25.3% | [10] 91.4%
active: [2] -49.9%

CCCCn1c(=O)[nH]c(N)c([C@@H]2c3c([nH]c(=O)n(CCCC)c3=O)Oc3ccc4ccccc4c32)c1=O
inactive: [3] 87.1% | [4] 64.2% | [6] 24.4% | [7] 67% | [8] 80.1% | [10] 44%
active: [1] 6.62% | [2] -44.2% | [5] -20.7% | [9] -76.2%

Clc1cc(Cl)c(Cl)c(-c2nnc(SCc3ccncc3Br)o2)c1
inactive: [1] 112% | [2] 102% | [3] 84.4% | [4] 102% | [5] 90.3% | [6] 92.4% | [7] 81.8% | [8] 89.7% | [9] 95% | [10] 94.4%

COc1ccc2c(c1)CC[C@H](O)/C2=C/c1cc(OC)c(OC)c(OC)c1
active: [2] 0.825% | [7] -40%
inactive: [1] 13.9% | [3] 19.1% | [4] 38.3% | [5] 13.3% | [6] 17.8% | [8] 31.8% | [9] 18.2% | [10] 61.5%

COc1ccc(-c2ccc(-c3ccc(C(=N)N)cc3)s2)cc1Cl
active: [1] -70.3% | [2] 0.572% | [5] -62.4% | [6] -25% | [9] -76.7%
inactive: [3] 100% | [4] 24% | [7] 87.7% | [8] 88.3% | [10] 102%

N#Cc1c(-c2ccc(Cl)cc2)nc(NN2C(=O)c3ccccc3C2=O)nc1N1CCOCC1
inactive: [1] 112% | [2] 108% | [3] 84.6% | [4] 94.1% | [5] 106% | [6] 110% | [7] 101% | [8] 101% | [9] 102% | [10] 117%

O=C(C[C@]1(O)C(=O)Nc2ccccc21)c1cccc(C(F)(F)F)c1
inactive: [1] 96.5% | [2] 96.1% | [3] 76.8% | [4] 95.9% | [5] 92.4% | [6] 81.4% | [7] 91.7% | [8] 78.3% | [9] 93.2% | [10] 91.6%

NS(=O)(=O)c1ccc(N=Nc2c(O)n(Cc3ccccc3)c3ccc(Cl)cc23)cc1
active: [3] -9.32%
inactive: [1] 88.8% | [2] 94.6% | [4] 40.8% | [5] 81.7% | [6] 83.8% | [7] 80.5% | [8] 66.6% | [9] 97.6% | [10] 93.2%

Cc1ccc(CNc2ccc3nc(CCC4CCCCC4)[nH]c3c2)cc1
active: [2] 9.91% | [7] -19.5%
inactive: [1] 12.7% | [3] 79.7% | [4] 58.4% | [5] 29.8% | [6] 38.5% | [8] 32.9% | [9] 50.1% | [10] 38.5%

Cc1cc(C(=O)O)c(C)n1-c1cccc(C(=O)O)c1
active: [1] 9.52%
inactive: [2] 28.4% | [3] 121% | [4] 87% | [5] 64.2% | [6] 98.4% | [7] 95.8% | [8] 85.1% | [9] 65% | [10] 102%

NC(=O)CSc1oc(-c2ccccc2)nc1S(=O)(=O)c1ccc(Br)cc1
inactive: [1] 90.6% | [2] 50.2% | [4] 83% | [5] 54.6% | [6] 77.9% | [7] 55.7% | [8] 49.5% | [9] 94.3% | [10] 87.7%
active: [3] 9.67%

CCOC(=O)C1=C(C)NC(=O)NC1c1c(Cl)n(CCCl)c2ccccc12 (stereo not given)
inactive: [1] 99.6% | [2] 107% | [3] 85.4% | [4] 100% | [5] 94.4% | [6] 91.7% | [7] 102% | [8] 85.4% | [9] 92.6% | [10] 108%

CCN(CC)CCn1c2ccc(O)cc2c2sc3cc(O)ccc3c(=O)c21
active: [9] 8.55%
inactive: [1] 29.1% | [2] 27.1% | [3] 76.1% | [4] 23.4% | [5] 28.8% | [6] 31.5% | [7] 60.7% | [8] 39.4% | [10] 54.5%

CCCC/C=C/[C@@H]1C[C@H]1CCO
inactive: [1] 97.7% | [2] 97.2% | [3] 90.3% | [4] 96.3% | [5] 101% | [6] 95.5% | [7] 99.3% | [8] 92.4% | [9] 98.2% | [10] 98.1%

CN1C(=O)/C(=C\c2c(Cl)cccc2Cl)c2ccccc21
inactive: [1] 67% | [2] 84.5% | [3] 61.3% | [4] 80% | [5] 88.4% | [6] 95% | [7] 86.5% | [8] 71.2% | [9] 82.5% | [10] 94.4%

CCOC(=O)n1ccn(C)c1=S
inactive: [1] 104% | [2] 96.2% | [3] 104% | [4] 110% | [5] 100% | [6] 91% | [7] 109% | [8] 108% | [9] 105% | [10] 108%

CCO/C=N/C1=C(C#N)C(c2ccc(Cl)cc2)c2sc3c(F)cccc3c2O1 (stereo not given)
inactive: [1] 35.7% | [2] 89.5% | [3] 42.6% | [4] 51.2% | [5] 45.7% | [6] 67.1% | [7] 64.9% | [8] 35.9% | [9] 51.8% | [10] 73.6%

O=C1C(Cl)=C(NCCCCCCNC2=C(Cl)C(=O)c3ccccc3C2=O)C(=O)c2ccccc21
inactive: [1] 63.3% | [2] 98.7% | [3] 117% | [4] 96.3% | [5] 89.9% | [6] 82.2% | [7] 53.2% | [8] 83.5% | [9] 36.3% | [10] 111%

CCOC(=O)c1ccc(NC(=O)c2nc(-c3cc(OC)c(OC)c(OC)c3)n(-c3ccc(Cl)cc3)n2)cc1
inactive: [1] 93.2% | [2] 89.9% | [3] 81% | [4] 88.8% | [5] 93.8% | [6] 77.5% | [7] 63.6% | [8] 77.7% | [9] 91.8% | [10] 95%

Cn1c(=O)c2nc(/C=C/c3ccccc3)c(=O)[nH]c2n(C)c1=S
inactive: [1] 102% | [2] 109% | [3] 105% | [4] 105% | [5] 108% | [6] 102% | [7] 102% | [8] 92.4% | [9] 101% | [10] 111%

COC(=O)c1cc(N=C2NC(=O)/C(=C/C=C/c3ccccc3)S2)ccc1O
inactive: [1] 25.8% | [2] 10.7% | [3] 12.9% | [4] 30.4% | [5] 22.6% | [6] 30% | [7] 30.1% | [8] 33.6% | [9] 40.1% | [10] 65.4%

Cc1cc(N2CCN(CC(=O)Nc3ccc4c(ccn4C)c3)CC2)nc(N2CCCCCC2)n1
inactive: [1] 79% | [2] 56.9% | [3] 90.1% | [4] 89.1% | [5] 85.9% | [6] 82.8% | [7] 92.1% | [8] 84.3% | [9] 92.8% | [10] 96.9%
